# About 1,500 (0.45%) of roughly 330,000 compounds were called active. The sample holds actives, similar compounds and a random draw of the others, so the mix is not that of the screen. No stated cut-off is given here; in the data, active means inhibition above about 45% (passing the limit was not always enough); inconclusive means no clear call, values can overlap the other calls.
# Biological target: Ubiquitin-conjugating enzyme E2 N (Homo sapiens) (UniProt P61088)
# Experiment: blockers of UBC13 ubiquitin chain synthesis – biochemical, TR-FRET, uHTS, primary screen (AID 485273)
# Conditions: UBC13 polyubiquitin chain formation, at 20 µM, hits give high values
# Ubiquitin-conjugating enzyme E2 N (Homo sapiens), sequence (P61088 whole entry, looked up): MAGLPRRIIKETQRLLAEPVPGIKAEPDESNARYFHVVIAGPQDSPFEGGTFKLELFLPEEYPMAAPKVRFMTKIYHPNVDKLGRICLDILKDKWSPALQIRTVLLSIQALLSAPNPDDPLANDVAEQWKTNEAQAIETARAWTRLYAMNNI
row,Compound,inhibition
1,COc1ccc(-c2sc3ccccc3c2-c2ccc(OCCN3CCOCC3)cc2)cc1,54.3% (active)
2,COc1ccc(C(CNC(=O)c2cccc(S(=O)(=O)Nc3ccccc3Cl)c2)N2CCOCC2)cc1 (configuration not stated),2.8% (inactive)
3,Cc1ccc(NC(=O)c2cnc(SCC(=O)NCC3CCCO3)n(C)c2=O)cc1 (configuration not stated),93.1% (active)
4,COc1ccc2sc(-c3ccccc3OC)c(-c3ccc(OCCN4CCCC4)cc3)c2c1,60.6% (active)
5,COc1ccc(C(CNC(=O)c2cccc(NS(=O)(=O)c3ccc(C)c(F)c3)c2)N2CCCC2)cc1 (configuration not stated),55.5% (active)
6,C=CCNCCCCOc1ccccc1,9.8% (inactive)
7,O=C(Nc1ccc([N+](=O)[O-])cc1)OCCc1ccccn1,-7.9% (inactive)
8,CC(=O)N1C(=O)/C(=C2\SC(=S)N(NC(=O)c3ccc(O)cc3)C2=O)c2ccccc21,-62.3% (inactive)
9,COc1ccc2sc(-c3ccc(S(C)(=O)=O)cc3)c(C#Cc3cncn3C)c2c1,47.1% (active)
10,COc1ccccc1C(=O)OCC(=O)NCCNC(=O)COC(=O)c1ccccc1OC,5.1% (inactive)
11,C=CCSC1=C(C#N)C(c2cc(Br)c(O)c(OC)c2)CC(=O)N1 (configuration not stated),1.6% (inactive)
12,COc1ccc(-n2nnnc2-c2nc3ccccc3s2)cc1,53.4% (active)
13,O=C(CCc1c[nH]c2ccccc12)NCCOc1ccccc1,-4.4% (inactive)
14,O=C(Nc1cccc([N+](=O)[O-])c1)Nn1cnnc1,-5.5% (inactive)
15,N/C(=N\OC(=O)CCc1ccccc1)c1ccc(Cl)cc1,3.8% (inactive)
16,CCOC(=O)[C@@H]1[C@H]2COc3cc(OC)ccc3[C@@H]2N2C(=O)N(c3cccc(C)c3)C(=O)[C@@]12C,-7.1% (inactive)
17,CCCc1cc(=S)n2c([nH]c3ccccc32)c1C#N,-11.8% (inactive)
18,O=C(Nn1cnnc1)c1cc(Cl)ccc1Cl,-7.5% (inactive)
19,CC(=O)c1ccc(OCCN2CCOCC2)cc1,-16.1% (inactive)

row,Compound,inhibition
1,Cn1c(SCC(=O)C(C)(C)C)nnc1-c1ccccn1,2.2% (inactive)
2,O=C(CCNS(=O)(=O)c1ccc(Br)cc1)NCC1CCCO1 (configuration not stated),1.5% (inactive)
3,O=C(NC(=O)c1cc(OCC(F)(F)F)ccc1OCC(F)(F)F)Nc1ccccc1,2.9% (inactive)
4,CC(C)(C)c1cc2cccnc2n1Cc1cccc(F)c1,11.4% (inactive)
5,O=C(OCC1O[C@@H](OC(=O)c2cc(O)c(O)c(O)c2)[C@@H](OC(=O)c2cc(O)c(O)c(O)c2)[C@@H](OC(=O)c2cc(O)c(O)c(O)c2)[C@@H]1OC(=O)c1cc(O)c(O)c(O)c1)c1cc(O)c(O)c(O)c1 (some centres not stated),138% (active)
6,O=C(Nc1nnc(-c2ccccc2)o1)c1cc(-c2cccs2)nc2ccccc12,-31.4% (inactive)
7,COc1cccc(OC)c1C(=O)Nc1ccc2c(c1)n(C)c(=O)n2C,1.6% (inactive)
8,S=C(Cc1ccc(Cl)cc1)N1CCOCC1,4.3% (inactive)
9,NC1=NC[C@@H](Cc2ccc(O)cc2)N1CC1CCCCC1,17.3% (inactive)
10,O=C(Nc1ccccc1N1CCOCC1)c1ccc(OCc2cscn2)cc1,0.6% (inactive)
11,CC1(C)O[C@@H]2[C@H](O1)[C@@H](COS(=O)(=O)O)O[C@H]2n1cnc2c(=O)[nH]cnc21,-0.9% (inactive)
12,O=C(O)CC1(CC(=O)Nc2cccc(C(F)(F)F)c2)CCCC1,-1.1% (inactive)
13,COc1ccc(/C=N\NC(=O)c2sc(N)nc2C)cc1OC,102% (active)
14,CCN1C(=NCC(C)C)N[C@@H](CCc2ccccc2)[C@H](C(=O)NCC(C)C)[C@H]1C,15.8% (inactive)
15,CC(C)Cc1oc(C(=O)O)cc1CN,-1.6% (inactive)
16,NC(=O)NC(CC(=O)NNC(=O)c1ccccn1)c1ccc(Cl)cc1 (configuration not stated),93.2% (active)
17,O=C(CSc1nnc(C2CC2)n1Cc1ccccc1)Nc1cccnc1Cl,-7.4% (inactive)
18,Cc1ccc(NC(=O)Cc2nnc(SCC(=O)Nc3nncs3)n2C)cc1,-2.3% (inactive)
19,COc1ccc(S(=O)(=O)N2CCC(C(=O)OCC(=O)c3ccccc3)CC2)cc1[N+](=O)[O-],-5.5% (inactive)

row,Compound,inhibition
1,Cc1cc(C)c(NC(=O)C[N+](C)(C)CC(O)COc2cccc3ccccc23)c(C)c1 (configuration not stated),45.4% (active)
2,Cc1ccc(S(=O)(=O)N(C)c2ccc(OCC(=O)OCC(=O)N(CC#N)c3ccccc3)cc2)cc1,-0.2% (inactive)
3,CNc1nccc(-c2ccc(Cl)cc2)c1C#N,9.5% (inactive)
4,CCCCCCCCCCOC(=O)Cn1c(COc2ccc(C)cc2)[n+](C)c2ccccc21,44.2% (inactive)
5,NC(N)=N/N=C/c1ccc(OCc2ccc(Cl)cc2Cl)cc1,108% (active)
6,CCN1CCCC1CNC(=O)c1cc2c(=O)n(C)c3ccccc3c2n1C (configuration not stated),30.3% (inactive)
7,Cc1cccc(C(=O)OC(C)CN2CCN(C)CC2)c1 (configuration not stated),9.9% (inactive)
8,C=C1c2c(Cl)ccc(O)c2C(O)=C2C(=O)[C@]3(O)C(O)=C(C(N)=O)C(=O)[C@@H](N(C)C)[C@@H]3[C@@H](O)C12 (some centres not stated),57.1% (active)
9,COc1cc(OC)cc(-c2sc3ccc(OC)cc3c2-c2ccc3cc[nH]c3c2)c1,9.4% (inactive)
10,N#CCc1ccc(NC(=O)c2ccccc2C(=O)Nc2ccc(CC#N)cc2)cc1,2.2% (inactive)
11,COC(=O)c1cc(N2CCNCC2)nc2ccccc12,17.5% (inactive)
12,CC1(C)CC(=O)C(C2=NC(C)(C)Cc3ccccc32)=C(O)C1,-11% (inactive)
13,c1ccc(-c2ccc(OCCN3CCOCC3)cc2)cc1,7.7% (inactive)
14,Cc1cc2oc3ccc(NCCC4CCCN4C)cc3c(=O)c2cc1C (configuration not stated),33.1% (inactive)
15,CCCCn1c(N)c(N(CCOC)C(=O)c2cccc(OCc3ccccc3)c2)c(=O)[nH]c1=O,0.1% (inactive)
16,O=C(NCC(c1cccs1)N1CCOCC1)c1cc(-c2ccccn2)nc2ccccc12 (configuration not stated),1.9% (inactive)
17,CCCCC(=O)Nc1ccc(C(=O)Nc2cc(C(F)(F)F)ccc2Cl)cc1,-15% (inactive)
18,CCOCCCNC(=O)C(=O)NCCCOCC,-2.5% (inactive)
19,Cc1ccc(Oc2cc(NC(=O)CCCn3nc(C)c([N+](=O)[O-])c3C)cc([N+](=O)[O-])c2)cc1,-3.8% (inactive)

# — PubChem BioAssay AID485273 (Sanford-Burnham Center for Chemical Genomics, 2010)
